HEK293 cAMP ctrl = parental HEK293 cAMP activation (counter-screen). parental HEK293 CNG cAMP sensor, membrane potential fluorescence. AID 938. Potency, µM (top dose mostly 57.1 µM), for the others: at the top dose activation, usual class: activators. 73,000 compounds, 2.5% hits; note: potency is the fitted concentration of half-maximal effect; % of control where 0% means no effect; nearly all actives have a fitted effect of over 55% in size
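Parental HEK 293 cells stably expressing a modified CNG channel (no TSHR) report cAMP rise as membrane depolarization. Membrane potential dye with 100 uM RO 20-1724 was loaded for 60 min at room temperature, then compound added for 30 min; fluorescence read at 590 nm.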
HBB splicing = hemoglobin beta splicing modulation; AID 925; Potency, µM (highest dose often 46.1 µM), for inactives: at the highest dose activation, most hits filed as activators; 65,000 compounds, 0.06% hits; HBB splicing reporter cell assay, activation; EGFP reporter with mutant IVS2-654 intron; response scale: normalised to 500 nM splice-correcting PNA; note: potency is the fitted concentration of half-maximal effect; 0% is about no effect
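Compounds were applied for 2 days to HeLa EGFP-654 cells, 500/well in Optimem with 2% FCS. The reporter's EGFP is disrupted by mis-splicing of beta-globin intron IVS2-654. Readout: summed well GFP fluorescence from 488 nm laser scanning; reference was 500 nM antisense […] 654 PNA.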
TSHR ag = agonists of human thyroid stimulating hormone receptor | P16473 | HEK293-CNG-TSHR cells (CNG channel as cAMP sensor), membrane potential dye, cAMP | Potency, µM (highest dose often 57.1 µM), for inactives: at the top dose activation, hits mostly activators | 73,000 compounds, 0.48% hits; active = well fitted activation curve with a large enough effect in the main read-out, with a control signal flat, not every such curve was filed as active; inconclusive = small, poorly fitted or top-dose-only effect, or a change in a side signal; inactive = no such curve, though single readings can be large or run the other way; % of control where 0% means no effect;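 note: the control signal comes from parental cells without the receptor; potency is the fitted concentration of half-maximal effect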
Target sequence (P16473 whole entry, looked up): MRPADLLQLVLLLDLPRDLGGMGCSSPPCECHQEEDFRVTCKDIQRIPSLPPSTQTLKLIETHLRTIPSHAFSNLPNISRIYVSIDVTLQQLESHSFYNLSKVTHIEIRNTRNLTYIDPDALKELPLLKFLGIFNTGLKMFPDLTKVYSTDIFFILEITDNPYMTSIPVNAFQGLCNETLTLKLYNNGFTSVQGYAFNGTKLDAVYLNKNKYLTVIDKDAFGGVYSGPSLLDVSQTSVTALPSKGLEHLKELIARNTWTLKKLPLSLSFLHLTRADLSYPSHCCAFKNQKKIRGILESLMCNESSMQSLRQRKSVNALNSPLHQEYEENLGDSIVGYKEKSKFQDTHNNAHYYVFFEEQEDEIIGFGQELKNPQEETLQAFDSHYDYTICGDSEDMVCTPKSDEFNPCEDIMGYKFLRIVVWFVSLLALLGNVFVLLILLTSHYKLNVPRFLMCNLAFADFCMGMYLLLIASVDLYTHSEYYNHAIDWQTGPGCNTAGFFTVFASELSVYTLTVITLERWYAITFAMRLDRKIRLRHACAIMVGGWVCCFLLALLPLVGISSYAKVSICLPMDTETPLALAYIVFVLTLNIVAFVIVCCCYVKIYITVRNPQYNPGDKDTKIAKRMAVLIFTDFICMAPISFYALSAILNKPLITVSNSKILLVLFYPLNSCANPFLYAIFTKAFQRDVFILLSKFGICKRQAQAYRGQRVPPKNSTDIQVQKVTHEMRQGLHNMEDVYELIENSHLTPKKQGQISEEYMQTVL
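cAMP rise detected as CNG-channel membrane depolarization by fluorescent dye (emission 590 nm), 30 min after compound, following 60 min dye loading containing 100 uM RO 20-1724 at room temperature. Cells: TSHR/CNG HEK 293, with parental CNG HEK 293 as control.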
Ub-GFP proteasome = proteasome inhibitors stabilizing ubiquitin-GFP reporter. Ubiquitin-GFP reporter cells, proteasome inhibition, GFP fluorescence; response scale: untreated = 0%, 10 µM MG-132 = 100%. AID 526. Potency, µM (highest dose often 45.9 µM), for the others: top-dose activation (GFP accumulation), usual class: activators. 67,000 tested, under 10 active; active = well fitted activation curve with a large enough effect, not every such curve was filed as active; inconclusive = small, poorly fitted or top-dose-only effect, or another doubt; inactive = no such curve, though single readings can be large or run the other way; note: potency is the fitted concentration of half-maximal effect
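U2OS cells stably expressing ubiquitin(G76V)-GFP, seeded overnight in 0.5% FBS medium, were exposed to compounds (qHTS, 46 uM to 2.9 nM) for 4 hr at 37 °C. GFP-positive cells were counted by laser cytometry (488 ex/515 em), normalized between basal and 10 uM MG-132.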
ERK AVP block = vasopressin-driven ERK pathway inhibition. HEK293-V1b, vasopressin-stimulated pERK AlphaScreen. Potency, µM (highest dose often 57.5 µM), inactives show at the top dose activity, negative = inhibition, usual class: inhibitors. 72,000 compounds, 0.99% hits. AID 995; note: potency is the fitted concentration of half-maximal effect; % is set by controls: 0 for no effect and ±100 for the full control effect; nearly all actives have a fitted effect of over 55% in size
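qHTS, compounds titrated on V1b-expressing HEK293 cells. Preincubation 30 min at 37C, vasopressin 25 nM for 5 min, lysis 10 min, bead incubation 5 hr at room temperature.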
Epigenetic mod = epigenetic modulators derepressing GFP locus in mouse cells; Potency, µM (titrated, usually from 46.1 µM), for the others: at the highest dose GFP derepression (activation); mouse C127i GFP locus derepression, cytometry, 30 h; 68,000 compounds, 0.09% hits; note: % of control where 0% means no effect
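Derepression screen: silenced CMV-GFP reporter in murine C127i cells, 30 h compound incubation at 37 C, washed cells imaged by laser-scanning cytometer to enumerate GFP-expressing objects of 20 to 120 um.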
Active calls of the source: *; [ ] = another dose, or the depositor's remark. This is a sample that favours compounds with a hit; in the whole collection about 3.8% have one here. Unless noted, calls come from the whole dose curve; as a rule, active = well fitted curve in the direction sought with a large enough effect; inconclusive = small, poorly fitted or top-dose-only effect, or another doubt; inactive = no such curve, though single readings can be large; an effect the other way counts as inactive or inconclusive.

`Clc1ccc(OCc2nc(-c3ccncc3)no2)c(Cl)c1` gave HEK293 cAMP ctrl 25µM*, HBB splicing 1%, TSHR ag inconclusive, Ub-GFP proteasome 5%, ERK AVP block inconclusive and Epigenetic mod 0%.
Screening c1ccc2scnc2c1 returned HEK293 cAMP ctrl -7%, HBB splicing -1%, TSHR ag 2% and ERK AVP block 22%.
Cc1ccccc1OCc1nnc(SCC(=O)NCc2ccccc2)n1C was read as HEK293 cAMP ctrl 18%, HBB splicing -3%, TSHR ag 5%, Ub-GFP proteasome 0%, ERK AVP block -19% and Epigenetic mod 0%.
For CCn1c(COc2cccc(OC)c2)nnc1SCC(=O)Nc1ccccc1C(=O)OC the results were HEK293 cAMP ctrl 16µM*, TSHR ag inconclusive, Ub-GFP proteasome 6%, ERK AVP block 23% and Epigenetic mod 1%.
Screening COc1cc(OC)cc(C(=O)N(Cc2nc(-c3cccc(C)c3)no2)C(C)C)c1 returned HEK293 cAMP ctrl 32µM*, HBB splicing 1%, TSHR ag inconclusive, Ub-GFP proteasome -4%, ERK AVP block 6% and Epigenetic mod 0%.
`CN(C)c1ncc2nc(-c3ccccc3)c(=O)n(Cc3ccc(F)cc3)c2n1` gave HEK293 cAMP ctrl 5µM*, HBB splicing 3%, TSHR ag inconclusive, Ub-GFP proteasome 12%, ERK AVP block 16% and Epigenetic mod 5%[9.22 µM].
`C[C@H]1CC(C)(C)C[C@@](OCCN2CCCCC2)(c2ccccc2)C1` gave HEK293 cAMP ctrl 5µM*, HBB splicing 3%[9.22 µM], TSHR ag inconclusive, Ub-GFP proteasome -1%[9.17 µM], ERK AVP block 9%[11.5 µM] and Epigenetic mod -2%[9.22 µM].
For CC(=O)c1c(C)[nH]c(C(=O)OCc2nnc(-c3ccccc3)o2)c1C the results were HEK293 cAMP ctrl 5%, HBB splicing 0%[57.5 µM], TSHR ag 25%, Ub-GFP proteasome 1%, ERK AVP block 25µM* and Epigenetic mod 5%.
For O=C1CC(O)(C(F)F)Oc2ccc3ccccc3c21 (stereo not given) the results were HEK293 cAMP ctrl 11%, HBB splicing -1%[0.369 µM], Ub-GFP proteasome -2%, ERK AVP block -11% and Epigenetic mod 4%.
For COc1ccc(-c2nc(C#N)c(NCCc3ccccc3)o2)cc1 the results were HEK293 cAMP ctrl -8%, HBB splicing 0%, TSHR ag -10%, Ub-GFP proteasome -1%, ERK AVP block 16µM* and Epigenetic mod 2%.
Cc1cnc(CNc2ccnc(-c3cccc(NS(C)(=O)=O)c3)n2)cn1 was read as HEK293 cAMP ctrl inconclusive, HBB splicing 1%, TSHR ag inconclusive, Ub-GFP proteasome 0%, ERK AVP block -5% and Epigenetic mod 9%[9.22 µM].
For CNc1ncnc2ccc(-c3ccccc3C)cc12 the results were HEK293 cAMP ctrl 2µM*, HBB splicing -1%, TSHR ag inconclusive, Ub-GFP proteasome -1%, ERK AVP block -29% and Epigenetic mod -3%[9.22 µM].
Screening CCCCn1c(SCC(=O)c2cc(OC)ccc2OC)nc2cc(S(N)(=O)=O)ccc21 returned HEK293 cAMP ctrl 25µM*, HBB splicing 0%[57.5 µM], TSHR ag inconclusive, Ub-GFP proteasome 5%, ERK AVP block -13% and Epigenetic mod 0%.
O=C(Nc1ccc2c(c1)OCCO2)c1ccc(Br)c(S(=O)(=O)N2CCOCC2)c1 was read as HEK293 cAMP ctrl inconclusive, HBB splicing -2%[0.0738 µM], TSHR ag inconclusive, Ub-GFP proteasome 2%[9.17 µM], ERK AVP block 7.9µM* and Epigenetic mod -2%.
COc1ccccc1CN1CCC2(CCNCC2)CC1 was read as HEK293 cAMP ctrl 12%, HBB splicing 3%, TSHR ag 12%, Ub-GFP proteasome -7%, ERK AVP block -1% and Epigenetic mod -2%[9.22 µM].
`CCOC(=O)c1ccc(NC(=O)c2cccc(S(=O)(=O)N3CCOCC3)c2)cc1` gave HEK293 cAMP ctrl 21%, HBB splicing 0%, TSHR ag 11%, Ub-GFP proteasome -11%, ERK AVP block 5µM* and Epigenetic mod 2%.
For COc1cc(/C=C/C(=O)N2CCCCC2=O)cc(OC)c1OC the results were ERK AVP block 0%.
Screening C=CCCCCCCCCCCC/C=C/C(O)COC(C)=O (stereo not given) returned ERK AVP block -20%.
Screening COC(=O)C1C(=O)c2c([nH]c(C(=O)OC3CCCC3C)c2C)CC1C (stereo not given) returned HEK293 cAMP ctrl 9%, HBB splicing -1%, Ub-GFP proteasome 12%, ERK AVP block 32µM* and Epigenetic mod -3%.
For Cc1cc(C)cc(N(CC(=O)Nc2cccc(C)n2)S(=O)(=O)c2c(C)noc2C)c1 the results were HEK293 cAMP ctrl inconclusive, HBB splicing 0%, TSHR ag inconclusive, Ub-GFP proteasome -12%, ERK AVP block -5% and Epigenetic mod -3%.
For COc1ccc(-n2c(=O)c(CCc3ccccc3)nc3cnc(N4CCN(C)CC4)nc32)cc1 the results were HEK293 cAMP ctrl 17%, HBB splicing 0%, TSHR ag 10%, Ub-GFP proteasome 6%, ERK AVP block -29% and Epigenetic mod 0%[9.22 µM].
`CC(=O)NC(Cc1c[nH]c2ccccc12)C(=O)OCC(=O)Nc1ccc2c(c1)OCO2` (stereo not given) gave HEK293 cAMP ctrl -12%, HBB splicing -1%, TSHR ag -4%, Ub-GFP proteasome 3%, ERK AVP block -17% and Epigenetic mod -1%.
For O=C1c2ccccc2NC2CCCCCN12 (stereo not given) the results were HEK293 cAMP ctrl 5%, HBB splicing 0%, TSHR ag 7%, Ub-GFP proteasome 2%, ERK AVP block -7% and Epigenetic mod 2%.
`Oc1c(Cl)cc(C(c2cc(Cl)c(O)c(Cl)c2)C(c2cc(Cl)c(O)c(Cl)c2)c2cc(Cl)c(O)c(Cl)c2)cc1Cl` gave HEK293 cAMP ctrl -4%[11.4 µM], HBB splicing 1%[9.22 µM], TSHR ag 11%[11.4 µM], Ub-GFP proteasome 1%[9.17 µM], ERK AVP block 17%[11.5 µM] and Epigenetic mod -2%[9.22 µM].
Screening CCCC[C@@H]1C[C@H]1C(NC(=O)c1ccccc1)c1ccc(C(=O)OC)cc1 (stereo not given in full) returned HEK293 cAMP ctrl 16µM*, HBB splicing 3%, TSHR ag inconclusive and ERK AVP block 13%.
`COCCn1nnnc1C(c1cccs1)N1CCN(c2nc3ccccc3s2)CC1` (stereo not given) gave HEK293 cAMP ctrl 20%, HBB splicing -2%, TSHR ag 13%, Ub-GFP proteasome -4%, ERK AVP block -23% and Epigenetic mod 0%.

Screening data (PubChem BioAssay)
